The list is not random: actives were taken first. Their share in the collection is about 5.2%.
FBPA coupling cs – qHTS Assay for Inhibitors of Fructose-1,6-bisphosphate Aldolase from Giardia Lamblia: Coupling assay counterscreen | coupling enzyme system counterscreen, AmpLite Red fluorescence | activity change, negative = inhibition, % at 58.2 µM, hits read low | actives 0.67% (n = 290,000); in the data active = activity change below about -30%
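Coupling enzymes only (glyceraldehyde-3-phosphate) + compound, at 57.5 uM final, 10 min RT; add substrate/coupling/AmpLite Red mix, 20 min RT; fluorescence ex 525/em 598 nm. Actives flag coupling-system interference.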
Tau ThT inhib – qHTS for Inhibitors of Tau Fibril Formation, Thioflavin T Binding | Microtubule-associated protein tau (Homo sapiens), P10636 | recombinant tau K18 P301L, heparin-induced fibrillization, ThT fluorescence | Potency, µM (doses to about 57.4 µM), actives largely listed as inhibitors | actives 2.1% (n = 270,000); note: nearly all actives have a fitted effect of over 55% in size
Target sequence (P10636 561-689 P618L limits assumed): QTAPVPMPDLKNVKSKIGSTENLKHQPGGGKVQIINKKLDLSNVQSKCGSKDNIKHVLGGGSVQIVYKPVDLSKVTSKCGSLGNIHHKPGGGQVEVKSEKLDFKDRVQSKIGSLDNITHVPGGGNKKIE
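K18 P301L tau (15 uM + 0.24 uM Alexa 594-tagged), heparin 20 uM, NaOAc pH 7, 6 h 37 C; ThT 30 uM, 1 h RT, ex 450/em 510 nm.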
Sfp PPTase inh – qHTS Assay for Inhibitors of Bacillus subtilis Sfp phosphopantetheinyl transferase (PPTase); Biochemical Sfp PPTase activity, qHTS; 4'-phosphopantetheinyl transferase ffp (Bacillus subtilis), Q9F4F7; actives 3.5% (n = 310,000); Potency, µM, usual class: inhibitors;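 note: the enzyme is Sfp with the accession as filed and its product quenches rhodamine fluorescence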
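Compounds were incubated with enzyme (final 15 nM) for 15 min at room temperature before substrate addition started the reaction. Fluorescence at 525 nm excitation, 598 nm emission was recorded immediately and after 30 minutes.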
Tau FP inhib – qHTS for Inhibitors of Tau Fibril Formation, Fluorescence Polarization; Microtubule-associated protein tau (Homo sapiens), P10636; K18 P301L tau heparin fibrillization, Alexa594 FP, 6 h; Potency, µM (doses to about 57.7 µM), most hits filed as inhibitors; actives 0.39% (n = 280,000); AID 1468, 2008; note: nearly all actives have a fitted effect of over 55% in size
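K18 P301L tau (15 uM unlabeled/0.24 uM Alexa 594-labeled, final) + compound + heparin 20 uM final; 100 mM NaOAc pH 7; 6 hr 37 C; ThT 30 uM final added, 1 hr RT; FP ex 555/em 632 nm.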
Tau fluor counter – Counterscreen qHTS for Inhibitors of Tau Fibril Formation, Fluorescence Polarization; tau K18 P301L Alexa594 fluorescence, heparin fibrillization; actives 0.93% (n = 280,000); Potency, µM (top dose mostly 57.7 µM); note: nearly all actives have a fitted effect of over 55% in size
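Human tau K18 P301L (15 uM unlabeled, 0.24 uM Alexa 594-labeled) in 100 mM sodium acetate pH 7 with 20 uM heparin, 6 hr at 37 C. ThT 30 uM added, 1 hr ambient; Alexa 594 FP and total fluorescence read at 555/632 nm.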
A number is an active result; – = inactive; ? = inconclusive; · = not tested or not shown; [ ] = dose if it differs, or a comment. Unless noted, calls come from the whole dose curve; as a rule, active = well fitted curve in the direction sought with a large enough effect; inconclusive = small, poorly fitted or top-dose-only effect, or another doubt; inactive = no such curve, though single readings can be large; an effect the other way counts as inactive or inconclusive.

SMILES	FBPA coupling cs	Tau ThT inhib	Sfp PPTase inh	Tau FP inhib	Tau fluor counter
CC(=O)c1ccc(NC(=O)CSc2nnc(-c3ccco3)c(-c3ccco3)n2)cc1	–	4µM	8.9µM	8.9µM	?
CC1CCC2(CC1)Nc1ccccc1C(=O)N2c1ccccc1 (stereo not drawn)	–	–	–	–	–
O=C(Nc1nccs1)C(Br)C(Br)c1ccccc1 (stereo not drawn)	–	·	50µM	·	·
CC1(C)Cc2c(c(-c3ccccc3)[nH]c(=O)c2C#N)CS1	–	–	–	–	–
Cc1cc(SCC(=O)N/N=C/c2ccc(O)c(O)c2)c(C)cc1Br	–	?	?	–	14µM[quencher]
Cc1ccc(NC(=O)C2(C)Cc3ccccc3C(=O)O2)c(C)c1 (stereo not drawn)	·	–	·	–	–
Cc1ccc(-c2nc(NCc3ccco3)c3ccccc3n2)cc1	–	?	–	?	?
Cc1ccc(/C=C/C(=O)N2CC(=O)Nc3ccccc32)o1	–	–	7.1µM	–	–
CCOC(=O)c1sc(=S)n(-c2ccccc2OC)c1N	–	–	–	–	–
CN(C)CCCN(C(=O)c1ccc(S(=O)(=O)N2CCc3ccccc3C2)cc1)c1nc2ccc(F)cc2s1	–	·	45µM	·	·
COc1ccc(CCC(=O)NCc2nc3cccnc3n2Cc2cccc(OC)c2)cc1	·	–	·	–	–
Cc1ccc2nc3cc([N+](=O)[O-])cc([N+](=O)[O-])c3cc2c1	–	3.2µM	–	?	?
COC(=O)/C=c1\sc2ncnn2c1=O	–	16µM	10µM	14µM	–
Nc1nc2ccccc2[nH]1	–	·	–	·	·
Cc1cc(C)cc(N(CC(=O)Nc2c(C)cc(C)cc2C)S(=O)(=O)c2c(C)nn(C)c2C)c1	·	–	·	–	–
c1csc(C2C3=C(Nc4ncnn42)c2ccccc2OC3)c1 (stereo not drawn)	–	–	50.1µM	–	–
CCOc1cccc2oc(-c3ccccc3Cl)cc(=O)c12	–	–	–	–	–
CCOC(=O)/C=C(\C)Sc1cc(O)c2ccccc2c1O	-86.0	1.78µM	7.94µM	4.47µM	?
CCOc1ccc(Nc2ncnc3c2nc2n3CCCCC2)cc1	·	?	·	–	–
CCOc1cc(CNC(=O)c2ccc3nc(C(C)C)oc3c2)cc(OCC)c1OCC	·	?	·	–	–
c1ccc(CCc2nn3c(C4COc5ccccc5O4)nnc3s2)cc1 (stereo not drawn)	–	–	–	–	–
CC(=O)n1cc(N(C(=O)CCl)c2ccc([N+](=O)[O-])cc2)c2ccccc21	–	28µM	–	–	?
COc1ccc(C2Nc3ccccc3-n3c(-c4ccccc4)c4c(=O)n(C)c(=O)n(C)c4c32)cc1 (stereo not drawn)	·	–	·	–	–
Cn1cc(C(=O)c2ccccc2)cc1-c1nc2ccccc2n1C	–	–	–	–	–
CCCc1cc(=O)[nH]c(Nc2cc(Cl)cc(Cl)c2)n1	·	–	·	11µM	?
SMILES	FBPA coupling cs	Tau ThT inhib	Sfp PPTase inh	Tau FP inhib	Tau fluor counter
COc1cc(NC(=O)N2CCC3(CC2)Nc2cc(F)ccc2-n2cccc23)cc(OC)c1OC	·	–	·	?	13µM[quencher]
Cc1ccc(/C=C2\CCCC3=C2NC(=S)NC3c2ccc(C)cc2)cc1 (stereo not drawn)	–	?	25µM	–	–
COc1ccc2c(c1)C(=NN)c1cc(OC)ccc1-2	·	10µM	–	–	?
Cc1ccc(O)c(NC(=O)c2cc([N+](=O)[O-])ccc2Cl)c1	–	–	?	–	–
O=S(=O)(Nc1ccc(-c2ccc(N3CCCCCC3)nn2)cc1)c1ccc(C(F)(F)F)cc1	·	–	·	–	–
Cc1cccc(OCCn2c(-c3ccco3)nc3ccccc32)c1	·	?	?	–	–
N/C(=N\N=C\c1ccc(Cl)cc1)N/N=C/c1ccc(Cl)cc1	·	·	79µM	·	·
O=C(CSc1ccc2nnc(-c3cccnc3)n2n1)NCc1ccco1	–	?	50µM	–	–
O=C(O)C(Cc1ccccc1)N1C(=O)/C(=C/C=C/c2ccco2)SC1=S (stereo not drawn)	–	7.9µM	40µM	?	?
CC(=O)Nc1ccc(-n2cc(-c3ccccc3)[nH]c2=S)cc1	–	–	40µM	–	–
O=C1c2ccccc2C(=O)C1c1ccc(Cl)cc1	·	·	–	·	·
Cc1ccc(-c2c(CN3CCN(c4cc(Cl)ccc4C)CC3)csc2C)cc1	·	–	·	–	–
COc1cccc(CNC(=O)CN(C)S(=O)(=O)c2cccc3cccnc23)c1	–	–	–	–	–
CCOC(=O)CC1Sc2ccccc2NC1=S (stereo not drawn)	–	?	40µM	–	?
O=C1NN(c2ccccc2)C(=O)/C1=C/c1ccc(Sc2cccc3ccccc23)o1	–	13µM	?	?	14µM[quencher]
NC(=O)c1cc[n+](CC2=C(C(=O)O)N3C(=O)[C@@H](NC(=O)[C@H](c4ccccc4)S(=O)(=O)[O-])[C@@H]3SC2)cc1	–	·	?	·	·
Cc1ccc(NC(=O)Cn2nc(C(F)(F)F)c3c2CCC3)cc1C	·	–	·	?	–
COCCN=c1scc(-c2ccccc2)n1/N=C/c1c[nH]c2ccccc12	–	13µM	–	?	10µM[quencher]
CCOc1ccc(CCNC(=O)/C=C/c2ccco2)cc1OCC	·	·	–	·	·
Cc1ccccc1C(=O)Nc1cc(S(=O)(=O)N2CCCCC2)ccc1N1CCN(C)CC1	–	–	–	–	–
COC(=O)c1cccc(-c2ccc(C(c3c(C)[nH][nH]c3=O)c3c(C)[nH][nH]c3=O)o2)c1	-46	7.9µM	8.9µM	?	–
CC(=O)c1ccc(NC(=O)CNCC(c2ccccc2)N(C)C)cc1 (stereo not drawn)	–	–	79µM	–	–
CCC(=O)Nc1cccc(C2=NOC3(C2)C[C@@H](C(N)=O)N(C(=O)c2cc([N+](=O)[O-])cc([N+](=O)[O-])c2)C3)c1 (stereo partly drawn)	–	–	–	–	–
COCCCNC(=O)c1ccc(C2SCC(=O)N2Cc2ccco2)cc1 (stereo not drawn)	–	–	?	–	–
O=C1NC(=S)S/C1=C\C=C\c1ccc([N+](=O)[O-])o1	–	·	45µM	–	–
CCOc1ccc(NC(=O)c2oc3ccccc3c2NC(=O)Cc2cccs2)cc1	·	–	·	–	?
CCN1c2cc(C)ccc2-n2cccc2C12CCN(C(=O)Nc1cc(OC)c(OC)c(OC)c1)CC2	·	–	·	?	–
Cc1nn(C)c2c1c(C(F)(F)F)cc(=O)n2Cc1ccc(Br)cc1F	·	–	·	–	–
COc1ccc(C(=O)N/N=C(/C)c2cccc(NC(=O)c3ccccc3F)c2)cc1	·	·	–	·	·
